According to PubChem BioAssay (NCI):
About 79,000 compounds went through this panel and 15% of them were active in at least one assay; those are over-represented in the sample as a whole. Calls of active or inactive are those of the source. No stated cut-off is given here; in the data, active means growth inhibition above about 70%; inactive means the rest.

Key:
[1] = NCI Yeast Anticancer Drug Screen. Data for the mec2-1 strain (AID 157); conditions: S. cerevisiae mec2-1 strain, active compounds read high
Procedure, shortened: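 Growth inhibition is read against vehicle-treated controls after compound exposure of the mec2-1 yeast strain, which is defective in DNA damage repair or cell cycle control.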

[2] = NCI Yeast Anticancer Drug Screen. Data for the rad14 strain (AID 159);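 further: 0% = growth of vehicle-treated control cultures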; conditions: S. cerevisiae rad14 strain growth inhibition, active compounds read high
Procedure, shortened: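 Growth inhibition vs vehicle controls; genetically altered yeast strain (DNA damage repair defect) treated with test compounds.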

[3] = NCI Yeast Anticancer Drug Screen. Data for the sgs1 mgt1 strain (AID 161);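 further: 0% = growth of cultures given vehicle only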; conditions: S. cerevisiae sgs1 mgt1 strain, active compounds read high
Procedure, shortened: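 Yeast cells carrying a defined DNA-repair defect were exposed to test compounds. Growth inhibition was measured relative to vehicle-treated controls.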

[4] = NCI Yeast Anticancer Drug Screen. Data for the CLN2oe strain (AID 163);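 further: 0% = growth of vehicle-only control cultures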; conditions: S. cerevisiae CLN2oe strain, active compounds read high
Procedure, shortened: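 Compound-treated yeast; growth vs vehicle ctrl = % inhibition. Genetically altered strain (cell-cycle control).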

[5] = NCI Yeast Anticancer Drug Screen. Data for the cln2 rad14 strain (AID 165);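 further: 0% = growth equal to vehicle treated cultures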; conditions: S. cerevisiae cln2 rad14 strain, active compounds read high
Procedure, shortened: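 Growth inhibition, relative to vehicle-treated controls, is the read-out. The test organism is a yeast strain with defined genetic alterations, cln2 rad14.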

[6] = NCI Yeast Anticancer Drug Screen. Data for the bub3 strain (AID 167); conditions: S. cerevisiae bub3 mutant strain, active compounds read high
Procedure, shortened: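 Readout: yeast growth inhibition, expressed relative to vehicle-only wells. The test organism is a mutant strain from a panel with lesions in DNA repair or checkpoint genes.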

[7] = NCI Yeast Anticancer Drug Screen. Data for the wt2 strain (AID 169);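 further: 0% = growth of vehicle-treated yeast cultures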; conditions: S. cerevisiae wt2 strain growth inhibition, active compounds read high
Procedure, shortened: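 Compound exposure of yeast; growth compared with vehicle controls; inhibition reported.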

[8] = NCI Yeast Anticancer Drug Screen. Data for the mlh1 strain (AID 171);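 further: 0% = growth of vehicle-treated control cultures of the same strain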; conditions: S. cerevisiae mlh1 strain growth inhibition, active compounds read high
Procedure, shortened: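 Compounds are applied to a genetically altered yeast strain, and its growth is compared with that of vehicle-treated cultures to give percent inhibition.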

[9] = NCI Yeast Anticancer Drug Screen. Data for the sgs1 strain (AID 173);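 further: 0% = growth of vehicle-only control cultures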; conditions: S. cerevisiae sgs1 mutant, active compounds read high
Procedure, shortened: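 Compounds applied to genetically altered yeast; growth compared with vehicle-treated cultures to give % inhibition.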

[10] = NCI Yeast Anticancer Drug Screen. Data for the mlh1 rad18 strain (AID 175); conditions: S. cerevisiae mlh1 rad18 strain growth inhibition, active compounds read high
Procedure, shortened: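 Cells of a genetically altered yeast strain, deficient in DNA damage repair, were treated with compound. Their growth was then compared with that of vehicle-treated cultures to give inhibition.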

[11] = NCI Yeast Anticancer Drug Screen. Data for the rad18 strain (AID 177); conditions: S. cerevisiae rad18 mutant growth inhibition, active compounds read high
Procedure, shortened: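 Compounds are applied to a repair-deficient yeast strain, and growth is compared with that of vehicle-treated cultures to give percent inhibition.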

[12] = NCI Yeast Anticancer Drug Screen. Data for the rad52 strain (AID 147);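 further: 0% = growth of vehicle-treated control cultures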; conditions: S. cerevisiae rad52 mutant growth inhibition, active compounds read high
Procedure, shortened: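 DNA repair-defective yeast; compound exposure; growth scored against vehicle controls.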

[13] = NCI Yeast Anticancer Drug Screen. Data for the wt1 strain (AID 149);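 further: 0% = growth of vehicle-treated wt1 cultures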; conditions: S. cerevisiae wt1 strain (SPY 50644) growth inhibition, active compounds read high
Procedure, shortened: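 Growth inhibition read against vehicle controls after compound exposure of the wt1 yeast strain.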

[14] = NCI Yeast Anticancer Drug Screen. Data for the rad50EPP+ strain (AID 151);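 further: 0% = growth of vehicle-treated control cultures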; conditions: S. cerevisiae rad50 mutant strain, active compounds read high
Procedure, shortened: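 rad50EPP+ yeast treated with test compounds. Readout: growth vs vehicle control.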

[15] = NCI Yeast Anticancer Drug Screen. Data for the mgt1 strain (AID 153); conditions: S. cerevisiae mgt1 mutant growth inhibition, active compounds read high
Procedure, shortened: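 Growth inhibition relative to vehicle controls was scored for the mgt1 yeast strain after compound exposure.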

[16] = NCI Yeast Anticancer Drug Screen. Data for the rad50 strain (AID 155);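 further: 0% = growth of vehicle-only cultures of the same strain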; conditions: S. cerevisiae rad50 strain growth inhibition, active compounds read high
Procedure, shortened: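 Readout: growth inhibition relative to vehicle-treated cultures. Compound exposure was carried out in a genetically defined yeast strain deficient in DNA damage repair.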

[17] = at 5.0 µM (retest, dose inferred, filed as 0.5)
[18] = at 50.0 µM (retest, dose inferred, filed as 5.0)

Measured: growth inhibition

c1ccc2cc(NCNc3ccc4ccccc4c3)ccc2c1
inactive: [1]; [17] 8% | [1]; at 11.0 µM 3% | [1]; at 33.0 µM 14% | [1]; [18] 46% | [1]; at 50.0 µM 69.8% | [1]; at 100.0 µM 27% | [2]; at 1.2 µM 1% | [2]; at 3.7 µM 1% | [2]; at 11.0 µM 0% | [2]; at 33.0 µM -13% | [2]; at 100.0 µM 16% | [3]; [17] 0% | [3]; [18] 46% | [4]; at 1.2 µM -3% | [4]; at 3.7 µM -3% | [4]; at 11.0 µM -6% | [4]; at 33.0 µM -1% | [4]; at 100.0 µM 6% | [5]; [17] -17% | [5]; [18] -22% | [6]; at 1.2 µM 0% | [6]; at 3.7 µM 6% | [6]; [17] 18% | [6]; at 11.0 µM -22% | [6]; at 33.0 µM 51% | [6]; at 100.0 µM 55% | [7]; at 1.2 µM -1% | [7]; at 3.7 µM 1% | [7]; at 11.0 µM 1% | [7]; at 33.0 µM 7% | [7]; at 100.0 µM 12% | [8]; at 1.2 µM 3% | [8]; at 3.7 µM 3% | [8]; at 11.0 µM 4% | [8]; at 33.0 µM -22% | [8]; at 100.0 µM 15% | [9]; at 1.2 µM 3% | [9]; at 3.7 µM 0% | [9]; at 11.0 µM 1% | [9]; at 33.0 µM 8% | [9]; at 100.0 µM 27% | [10]; [17] 12% | [10]; [18] 65% | [11]; at 1.2 µM -5% | [11]; at 3.7 µM -2% | [11]; at 11.0 µM -19% | [11]; at 33.0 µM -9% | [11]; at 100.0 µM 3%
active: [3]; at 50.0 µM 95.3% | [5]; at 50.0 µM 76.9% | [6]; [18] 76% | [6]; at 50.0 µM 94.8% | [10]; at 50.0 µM 94.9%

COC(=O)NC1C(C)OC(OC2C/C=C(/C)C3C=CC4C(OC5CC(OC6CC(O)C(OC7CC(O)C(OC)C(C)O7)C(C)O6)C(O)C(C)O5)C(C)CC(C)C4C3(C)/C(O)=C3\C(=O)OC4(CC(C)C(CO)=CC4/C=C\2C)C3=O)CC1(C)[N+](=O)[O-] (stereo unspecified)
inactive: [12]; at 1.2 µM 15% | [12]; at 3.7 µM 40% | [12]; at 11.0 µM 41% | [12]; at 33.0 µM 38% | [12]; at 100.0 µM 21% | [13]; at 1.2 µM 10% | [13]; at 3.7 µM 22% | [13]; at 11.0 µM 20% | [13]; at 33.0 µM 22% | [13]; at 100.0 µM 10% | [14]; at 1.2 µM 10% | [14]; at 3.7 µM 8% | [14]; at 11.0 µM 11% | [14]; at 33.0 µM 5% | [14]; at 100.0 µM 11% | [15]; at 1.2 µM -7% | [15]; at 3.7 µM 2% | [15]; at 11.0 µM -1% | [15]; at 33.0 µM 8% | [15]; at 100.0 µM 7% | [16]; at 1.2 µM 5% | [16]; at 3.7 µM 16% | [16]; [17] 23% | [16]; at 11.0 µM 22% | [16]; at 33.0 µM 21% | [16]; [18] 40% | [16]; at 50.0 µM 5.7% | [16]; at 100.0 µM 16% | [1]; at 1.2 µM 2% | [1]; at 3.7 µM -5% | [1]; [17] 9% | [1]; at 11.0 µM -4% | [1]; at 33.0 µM 5% | [1]; [18] 34% | [1]; at 50.0 µM -7.4% | [1]; at 100.0 µM -3% | [2]; at 1.2 µM 13% | [2]; at 3.7 µM 19% | [2]; at 11.0 µM 14% | [2]; at 33.0 µM 16% | [2]; at 100.0 µM 13% | [3]; [17] 13% | [3]; [18] 27% | [3]; at 50.0 µM 9.1% | [4]; at 1.2 µM 27% | [4]; at 3.7 µM 15% | [4]; at 11.0 µM 20% | [4]; at 33.0 µM 18% | [4]; at 100.0 µM 28% | [5]; [17] 44% | [5]; [18] 33% | [5]; at 50.0 µM 14.8% | [6]; at 1.2 µM 22% | [6]; at 3.7 µM 19% | [6]; [17] 34% | [6]; at 11.0 µM 13% | [6]; at 33.0 µM 9% | [6]; [18] 26% | [6]; at 50.0 µM 10.7% | [6]; at 100.0 µM 9% | [7]; at 1.2 µM -42% | [7]; at 3.7 µM -37% | [7]; at 11.0 µM -47% | [7]; at 33.0 µM -30% | [7]; at 100.0 µM -21% | [8]; at 1.2 µM -4% | [8]; at 3.7 µM 5% | [8]; at 11.0 µM 3% | [8]; at 33.0 µM 3% | [8]; at 100.0 µM -2% | [9]; at 1.2 µM 0% | [9]; at 3.7 µM -8% | [9]; at 11.0 µM -15% | [9]; at 33.0 µM -13% | [9]; at 100.0 µM -10% | [10]; [17] 27% | [10]; [18] 65% | [10]; at 50.0 µM 10.6% | [11]; at 1.2 µM 1% | [11]; at 3.7 µM 17% | [11]; at 11.0 µM 14% | [11]; at 33.0 µM 14% | [11]; at 100.0 µM 13%
